# Laboratory results: the supplement of paper PMC6555819
# Tests used:
# Assay in all cases: PBM binding z-score (relative to random genomic background probes); higher = stronger binding; sequences stand for … in GC…GCGATTGACAGCGTAGAATGAAGG
# [1] = system: RARb homodimer (NR concentration 270 nM)
# Procedure, shortened: (§1)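 For binding z-scores, the reference was random background probes on custom Agilent 4×180K protein-binding microarrays. These arrays were incubated 1 h with ligand-free nuclear receptor dimers in PBS pH 7.4, 2% milk, 0.02% Triton X-100, 1 mM DTT, 0.2 mg/mL BSA and 0.4 mg/ml salmon testes DNA. Fluorescence was scanned after antibody detection of each partner (one per run) and regression-normalized.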
# [2] = system: RARg:RXRa (NR concentration 270 nM, RXRa partner concentration 90 nM)
# Procedure, shortened: as §1
# [3] = system: RARg homodimer (NR concentration 270 nM)
# Procedure, shortened: as §1
# [4] = system: RXRa DBDmut IVT, anti-RXR (DBD mutation: RXRa K156A/R161A, NR concentration 90 nM)
# Procedure, shortened: as §1
# [5] = system: RXRa homodimer (NR concentration 180 nM)
# Procedure, shortened: as §1
# [6] = system: THRa:RXRa (NR concentration 90 nM, RXRa partner concentration 90 nM)
# Procedure, shortened: as §1
# [7] = system: THRa homodimer (NR concentration 90 nM)
# Procedure, shortened: as §1
# [8] = system: VDR:RXRa (NR concentration 270 nM, RXRa partner concentration 90 nM)
# Procedure, shortened: as §1
# [9] = system: VDR homodimer (NR concentration 270 nM)
# Procedure, shortened: as §1
Sequence,PBM binding z-score [1],PBM binding z-score [2],PBM binding z-score [3],PBM binding z-score [4],PBM binding z-score [5],PBM binding z-score [6],PBM binding z-score [7],PBM binding z-score [8],PBM binding z-score [9]
CAAACTAGGTCACGAAAGGTCAGAGTCGAATGAC,5.65,7.33,7.81,2.37,7.38,4.84,2.26,6.2,2.55
CAAACTAGGTCGAGGTCAAAGTCGGTTTGTGCCA,4.43,5.24,4.79,2.93,5.63,4.31,3.49,5.52,5.19
GCTAGCAGGCCATTTGGGTCAGTCAATGACGGGC,1.42,0.49,1.01,-0.27,0.218,0.812,-0.371,0.157,-0.151
CCGACTGGGGCAAGCTTACCATAACGCACAGCCA,-0.00597,0.179,0.523,0.00515,-0.0329,-0.39,-0.624,-0.753,-0.428
CAAACTAGTTCACAGAGGTCAAAGTCCGTGCGTA,4.92,6.03,5.68,3.93,6.83,4.01,1.93,7.47,7.92
CCTACTGGGCCAAAAAGGTCACTGATGCCGATAA,4.56,4.77,4.86,0.0179,4.83,3.07,0.702,4.5,1.53
CGTCCAAGGTCAGGGTCAGTGAAAGAGACTCGAA,4.57,5.67,6.48,2.75,5.14,3.9,2.66,3.92,2.19
AGAACGCGGGCAATGAGTTGATAGCACGGGTGGC,-0.332,0.0304,0.194,-0.0914,0.299,-0.395,-1.04,1.56,0.678
CCTACTGGGCCACGAAAGATCATTGATTCAGTGA,-0.335,-0.154,0.283,-0.361,0.0459,-0.0965,-0.393,-0.306,-0.52
ATATGTAGGTTACATCCGTGTCATTCAGGCTATG,1.2,1.59,1.21,1.02,1.08,1.4,0.344,1.4,0.511
TCTCGGAGGACACAAAAGGTCAGAGCTCGACATC,4.4,4.67,4.91,1.15,3.9,3.41,1.1,3.17,1.02
CAAACTTGGTCACGAAAGGTCAAAGTCGAATGAC,4.71,6.15,6.2,1.4,7.01,4.07,0.947,5.37,3.11
GGAACGAGGGCATTCGAGTTGATAGCTTGGCGAT,0.679,1.02,1.33,3.13,0.592,3.17,-0.698,3.55,3.03
ATCGAAAGGTCGTGAGGTCAGTATACAGAAAGGC,4.83,6.17,5.53,2.13,6.57,4.25,3.19,5.51,3.51
GCTCTTAGTTGAAAGGGCAACCGAATGATTCTCG,1.96,1.34,1.31,0.899,1.18,0.622,-0.289,0.445,0.164
AGTCAAAATTCATCTAGGTAACGTAAGATATGCT,-0.349,0.038,0.342,0.0782,-0.00435,0.538,0.0978,-0.0109,-0.296
TCTGCTAGGCCAGTTGGTCAGCTAACGAGCTGCC,-0.0493,-0.411,-0.212,-0.198,-0.79,-0.845,-1.4,-0.797,-1.5
ATCGAAAGGTCGACGAGGTGAGTATCCACCGTTT,2.9,4.16,4.03,1.27,4.38,3.78,1.01,5.24,0.828
AGAATGAGGTTATACTTAGATCAGGGAAGAAAGT,0.8,1.56,1.14,1.87,1.87,1.96,0.882,1.41,0.999
TCATATAGGTAAAAGTGAAAGTCGAACGATATGA,-0.485,0.288,0.384,0.791,0.523,-0.171,-0.456,0.265,-0.103
TCGAGTAGGTTAGGGGCACTCAGAATGGCGTCGA,0.798,0.322,0.17,0.247,0.488,0.572,0.0941,-0.143,0.0717
TCTGCTAGGTCATTTGGTCAGCTAACGAGCTGCC,2.97,3.84,4.17,2.58,2.34,2.42,0.658,2.21,1.49
CCTATTAGTTGACGATAAGGGCAACCGAAGCTCG,1.43,0.95,0.873,0.16,0.582,1.57,0.591,0.128,0.415
GCTGCTAGGTCAGGTTGGTCAGCTACCGGGTACG,2.79,2.17,3.73,0.371,0.808,1.76,0.717,0.397,0.476
TCTCGTTGGTCACGGAGGTCACACACGACGGGTA,4.68,4.95,4.91,0.929,4.39,3.73,2.29,5.96,2.98
ATCTCTTGGTAACAAGTTCAGTGAAAGAGAGGAC,1.67,0.629,1,1.09,0.531,0.831,0.489,1.84,2.61

Sequence,PBM binding z-score [1],PBM binding z-score [2],PBM binding z-score [3],PBM binding z-score [4],PBM binding z-score [5],PBM binding z-score [6],PBM binding z-score [7],PBM binding z-score [8],PBM binding z-score [9]
ACAGACAGGTGACTGAAGGTAACTCAGCTGGACG,0.000361,0.5,0.509,-0.793,0.654,1.94,-0.751,-0.404,-0.657
ACTATTAGTTGAGACGAGAGCAACCGATAGGTTG,-0.441,0.044,0.359,-0.00279,0.11,-0.0893,-0.555,0.00985,-0.215
CAAACTAGGTCAAGGTCAACGTCGGTTTGTGCCA,5.65,6.16,6.86,2.58,5.91,4.62,4.3,5.02,3.89
CCGAGTAGGTTATGGGGCATTTAGGCAACGGTGA,0.777,0.488,0.435,0.127,0.632,0.429,0.289,-0.0639,-0.135
TCATATAGCTAAAGGTGAAAGTCGAACGATATGA,1.14,1.43,0.944,0.443,1.84,1.18,-0.427,0.865,-0.396
ACTATTAGTTGACTTAGAGCAACCGATACGACGC,-0.15,0.294,0.597,0.671,0.318,0.0226,0.0225,-0.14,-0.0313
ATATGTAGGTAAAGGGTCATTCAGGTTGGTTCGC,4.14,4.11,3.22,2.01,4.98,3.26,1.71,5.54,4.15
CATACAGGTTCAGCTAGGCCAGAGTAGGGACGGC,0.871,1.01,1.03,2.89,1.41,1.05,0.0311,1.99,2.65
AGTCAAAGTTCACTAGGTAAAGTAAGATTCAGCT,3.32,4.93,5.48,4.25,4.02,1.75,0.0953,3.34,3.61
GCTATTCGTTGAAAGGGCAACCGAATGATTCTCG,1.85,1.23,1.21,0.319,0.916,0.348,-0.335,0.306,-0.329
TCTTGTAGATCAATAGACGTTAAGAAAGTGCGCT,-0.66,-0.0458,0.0391,0.88,-0.042,-0.347,-0.846,0.326,0.0604
GCATACAGGTAATACAAGGTGAAAGTCCGATTGT,1.04,0.773,0.617,0.25,0.894,4.17,1.16,0.492,0.161
TCTGCTAGGTCCGTTGGTCAGCTAACGAGCTGCC,-0.396,-0.454,-0.542,0.392,-0.5,-0.748,-1.13,-0.499,-0.592
CCTAGTTGGTGAGGAGGTCACACACCGGATATGA,3.83,4.09,3.23,0.474,3.91,3.34,2.03,3.46,2.53
AGAATGAGGTTCAGATCAGGGAAACAGAATACAT,0.405,0.907,0.758,1.63,1.02,2.61,-0.043,0.949,1.03
ACATACAGGTGAGTGAAGGTAACTCAGCTGGACG,0.773,1.2,0.903,0.0119,0.795,2.21,-0.215,0.0169,0.00472
CTCGAACGGTCGTGCTCAGGTGAGTATACCAAAC,0.628,0.435,0.489,0.177,-0.088,1.4,0.536,-0.344,-0.528
CCTTACGCGTCACGAGGTTATAGCACGACGAGCG,0.644,0.881,0.604,0.705,1.38,1.51,0.967,0.899,0.734
AATATAGGGTCACTAGGCCAGAGTAGGTACGAAT,3.3,5.24,4.94,2.94,5.71,3.61,1.67,4.06,2.21
GCTAGCAGGCCATTTGGGTCACTCTATGACGGGC,1.56,0.776,0.994,-0.157,0.463,1.4,0.526,0.648,0.578
AGCTCTAGGTAAAGTTCAGTGAAAGATCGATAGA,2.32,1.94,2.58,1.43,0.97,0.941,-0.0509,1.08,1.6
TCATATAGGTAAAGGTAAAAGTCGAACGATATGA,0.156,0.701,0.679,0.705,1.11,0.531,-0.456,0.657,-0.0631
CAACCTAGGTCAAGAGGTCAAAGTCCGCTTCCCG,5.47,8.21,7.78,3.12,8.82,4.18,2.41,6.21,4.38
ATCTCTAGGTAATAAGTTCAGTGAAAGAGAGGAC,2.13,1.53,1.59,1.23,0.755,1.64,1.31,1.9,2.41
TCATATAGGTAACGGTGAAAGTCGAACGATATGA,-0.17,0.474,0.423,0.399,0.79,-0.0623,-0.6,0.164,-0.165
CGTCCAAGGTCAAGATCAGTGAAAGAGACTCGAA,3.53,5.63,6.45,3.61,5.54,3.58,1.84,3.61,1.6
